According to PubChem BioAssay (EPA / NIEHS):
Where “and” joins values, the source holds several entries; their conditions need not be identical. Equal values may be shown once. Calls of active or inactive are those of the source. How the source made its calls: active means hit-call score of the fitted dose curve at least 0.9, where 1 is the maximum; inactive means score below 0.9.

Assays:
[1] = BSK_hDFCGF_Proliferation: Cell Proliferation Assessment in the BioMAP Diversity Plus: hDFCGF Assay (AID 2283059); details: primary human foreskin fibroblasts;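 further: curves fitted for both rise and fall of signal versus DMSO baseline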
Method in brief: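 This proliferation readout used SRB total-protein staining of human foreskin fibroblasts […], normalized to DMSO with bidirectional curve fitting.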

[2] = read-out: Macrophage colony-stimulating factor (MCSF), CSF1 (gene 1435); experiment: BSK_hDFCGF_MCSF: BioMAP Diversity Plus: hDFCGF Assay for Macrophage colony-stimulating factor (MCSF) Biomarker Activity (AID 2283060); details: primary human foreskin fibroblasts; actives raise or lower the signal
Method in brief: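 fibroblasts (human foreskin, primary), 24 h post-dose; M-CSF by ELISA; bidirectional fit, DMSO = baseline.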

[3] = BSK_hDFCGF_SRB: Viability Assessment in the BioMAP Diversity Plus: hDFCGF Assay (AID 2283061); details: primary human foreskin fibroblasts;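 further: cells exposed to compound for 24 h before the read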
Method in brief: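 SRB-based viability read on primary human skin fibroblasts at 24 h: TCA fixation, 0.1% dye, 560 nm. Gain or loss of signal is fitted against the DMSO negative control.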

[4] = read-out: TIMP metallopeptidase inhibitor 1 (TIMP1), TIMP1 (gene 7076); experiment: BSK_hDFCGF_TIMP1: BioMAP Diversity Plus: hDFCGF Assay for TIMP metallopeptidase inhibitor 1 (TIMP1) Biomarker Activity (AID 2283062); details: primary human foreskin fibroblasts; actives raise or lower the signal
Method in brief: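 Bidirectional curve fitting against DMSO baseline yielded this endpoint, based on ELISA detection of TIMP-1 in primary human foreskin fibroblasts exposed to compound for 24 h.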

[5] = read-out: Monokine induced gamma interferon (MIG), CXCL9 (gene 4283); experiment: BSK_hDFCGF_MIG: BioMAP Diversity Plus: hDFCGF Assay for Monokine induced gamma interferon (MIG) Biomarker Activity (AID 2283063); details: primary human foreskin fibroblasts; actives raise or lower the signal
Method in brief: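 Endpoint derived by bidirectional fitting relative to DMSO; MIG quantified via ELISA in primary human foreskin fibroblasts harvested 24 h after dosing.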

[6] = read-out: Matrix Metallopeptidase 1 (MMP1), MMP1 (gene 4312); experiment: BSK_hDFCGF_MMP1: BioMAP Diversity Plus: hDFCGF Assay for Matrix Metallopeptidase 1 (MMP1) Biomarker Activity (AID 2283064); details: primary human foreskin fibroblasts; actives raise or lower the signal
Method in brief: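 Primary human foreskin fibroblasts exposed to chemicals for 24 h; MMP1 measured by ELISA. Cytotoxicity tracked by SRB staining in parallel cultures; bidirectional fit relative to DMSO.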

[7] = read-out: Plasminogen activator inhibitor-1 (PAI1), SERPINE1 (gene 5054); experiment: BSK_hDFCGF_PAI1: BioMAP Diversity Plus: hDFCGF Assay for Plasminogen activator inhibitor-1 (PAI1) Biomarker Activity (AID 2283066); details: primary human foreskin fibroblasts; actives raise or lower the signal
Method in brief: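 Human foreskin fibroblasts in the hDFCGF system were dosed with compound for 24 h; PAI-1 was quantified by ELISA. Bidirectional curve fitting used DMSO as negative control and baseline.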

[8] = read-out: Intercellular Adhesion Molecule 1 (ICAM1), ICAM1 (gene 3383); experiment: BSK_KF3CT_ICAM1: BioMAP Diversity Plus: KF3CT Assay for Intercellular Adhesion Molecule 1 (ICAM1) Biomarker Activity (AID 2283067); details: primary human keratinocytes with fibroblasts; actives raise or lower the signal
Method in brief: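 Bidirectional curve fitting against a DMSO baseline was applied to ICAM-1 ELISA signal from primary human skin co-cultures harvested 24 h after treatment, with SRB staining of parallel wells for overt cytotoxicity.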

[9] = read-out: Interferon-gamma inducible Protein 10 (IP10), CXCL10 (gene 3627); experiment: BSK_KF3CT_IP10: BioMAP Diversity Plus: KF3CT Assay for Interferon-gamma inducible Protein 10 (IP10) Biomarker Activity (AID 2283068); details: primary human keratinocytes with fibroblasts; actives raise or lower the signal
Method in brief: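 Signal is secreted/surface IP-10 by ELISA in a human primary skin co-culture of keratinocytes and foreskin fibroblasts, taken 24 h post-dosing; DMSO served as negative control.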

[10] = BSK_KF3CT_SRB: Viability Assessment in the BioMAP Diversity Plus: KF3CT Assay (AID 2283069); details: primary human keratinocytes with fibroblasts;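 further: total protein by sulforhodamine B staining as a cytotoxicity measure; read 24 h after compound addition; fitted for both signal gain and loss against DMSO baseline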
Method in brief: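 Human keratinocyte and foreskin fibroblast co-culture exposed to chemical for 24 h. Total protein measured in parallel cultures by 0.1% sulforhodamine B staining after 10% TCA fixation, read at 560 nm; bidirectional fit relative to DMSO.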

[11] = read-out: Interleukin-1 alpha (IL1a), IL1A (gene 3552); experiment: BSK_KF3CT_IL1a: BioMAP Diversity Plus: KF3CT Assay for Interleukin-1 alpha (IL1a) Biomarker Activity (AID 2283070); details: primary human keratinocytes with fibroblasts; actives raise or lower the signal
Method in brief: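 Primary human keratinocyte plus foreskin fibroblast co-culture, dosed and measured at 24 h in 96-well plates. IL-1a level quantified by ELISA; bidirectional fit relative to DMSO.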

[12] = read-out: TIMP metallopeptidase inhibitor 2 (TIMP2), TIMP2 (gene 7077); experiment: BSK_KF3CT_TIMP2: BioMAP Diversity Plus: KF3CT Assay for TIMP metallopeptidase inhibitor 2 (TIMP2) Biomarker Activity (AID 2283071); details: primary human keratinocytes with fibroblasts; actives raise or lower the signal
Method in brief: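 Human primary keratinocyte/foreskin fibroblast co-culture dosed with chemical and sampled at 24 h. TIMP-2 levels quantified by ELISA; bidirectional fitting against DMSO negative control as baseline.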

[13] = read-out: C-C motif chemokine 2 (Homo sapiens) (UniProt P13500); experiment: BSK_KF3CT_MCP1: BioMAP Diversity Plus: KF3CT Assay for Monocyte Chemoattractant Protein 1 (MCP1/CCL2) Biomarker Activity (AID 2283073); details: primary human keratinocytes with fibroblasts; actives raise or lower the signal
Method in brief: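 Biomarker MCP-1 is measured by ELISA in primary human keratinocytes co-cultured with foreskin fibroblasts, 24 h after chemical treatment; DMSO serves as the negative control and activity baseline.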

[14] = read-out: Matrix Metallopeptidase 9 (MMP9), MMP9 (gene 4318); experiment: BSK_KF3CT_MMP9: BioMAP Diversity Plus: KF3CT Assay for Matrix Metallopeptidase 9 (MMP9) Biomarker Activity (AID 2283074); details: primary human keratinocytes with fibroblasts; actives raise or lower the signal;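 on AC50: MMP9 protein level quantified by ELISA in the co-culture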
Method in brief: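 Human keratinocyte and foreskin fibroblast co-culture exposed to chemicals for 24 h; MMP9 biomarker measured by ELISA, bidirectional fitting relative to DMSO; cytotoxicity tracked by SRB total protein staining in parallel cultures.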

[15] = read-out: urokinase plasminogen activator (uPA), PLAU (gene 5328); experiment: BSK_KF3CT_uPA: BioMAP Diversity Plus: KF3CT Assay for urokinase plasminogen activator (uPA) Biomarker Activity (AID 2283075); details: primary human keratinocytes with fibroblasts; actives raise or lower the signal
Method in brief: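 Primary human keratinocyte/foreskin fibroblast co-culture exposed to chemical; uPA measured by ELISA at 24 h. Bidirectional fit versus DMSO, with parallel SRB total-protein staining for cytotoxicity.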

CD40, CD40 (gene 958) = experiment: BSK_LPS_CD40: BioMAP Diversity Plus: LPS Assay for CD40 Biomarker Activity (AID 2283076); details: primary human HUVEC with PBMC; actives raise or lower the signal
Method in brief: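 Using a multiplexed primary human co-culture (umbilical vein endothelium plus PBMC), CD40 was read by ELISA 24 h after dosing, with cytotoxicity tracked by sulforhodamine B staining of parallel cultures and activity fitted bidirectionally versus DMSO.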

[16] = read-out: E-selectin (Homo sapiens) (UniProt P16581); experiment: BSK_LPS_Eselectin: BioMAP Diversity Plus: LPS Assay for Eselectin Biomarker Activity (AID 2283077); details: primary human HUVEC with PBMC; actives raise or lower the signal
Method in brief: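 Dose chemical onto LPS-driven HUVEC/PBMC co-culture; after 24 h, run ELISA for E-selectin; fit up- and down-going responses relative to DMSO control.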

[17] = read-out: Interleukin-8 (IL8), CXCL8 (gene 3576); experiment: BSK_LPS_IL8: BioMAP Diversity Plus: LPS Assay for Interleukin-8 (IL8) Biomarker Activity (AID 2283078); details: primary human HUVEC with PBMC; actives raise or lower the signal
Method in brief: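 In this LPS system, chemical-treated human umbilical vein endothelium/PBMC co-cultures were harvested at 24 h for IL-8 ELISA.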

[18] = read-out: Transforming growth factor beta 1 (TGFb1), TGFB1 (gene 7040); experiment: BSK_KF3CT_TGFb1: BioMAP Diversity Plus: KF3CT Assay for Transforming growth factor beta 1 (TGFb1) Biomarker Activity (AID 2283072); details: primary human keratinocytes with fibroblasts; actives raise or lower the signal
Method in brief: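 Human keratinocyte plus foreskin fibroblast primary co-culture, dosed with chemical for 24 h. TGF-b1 quantified by ELISA. Activity fitted bidirectionally against DMSO negative control as baseline.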

Measured: AC50

Chain of E-selectin (Homo sapiens) (P16581 whole entry, looked up): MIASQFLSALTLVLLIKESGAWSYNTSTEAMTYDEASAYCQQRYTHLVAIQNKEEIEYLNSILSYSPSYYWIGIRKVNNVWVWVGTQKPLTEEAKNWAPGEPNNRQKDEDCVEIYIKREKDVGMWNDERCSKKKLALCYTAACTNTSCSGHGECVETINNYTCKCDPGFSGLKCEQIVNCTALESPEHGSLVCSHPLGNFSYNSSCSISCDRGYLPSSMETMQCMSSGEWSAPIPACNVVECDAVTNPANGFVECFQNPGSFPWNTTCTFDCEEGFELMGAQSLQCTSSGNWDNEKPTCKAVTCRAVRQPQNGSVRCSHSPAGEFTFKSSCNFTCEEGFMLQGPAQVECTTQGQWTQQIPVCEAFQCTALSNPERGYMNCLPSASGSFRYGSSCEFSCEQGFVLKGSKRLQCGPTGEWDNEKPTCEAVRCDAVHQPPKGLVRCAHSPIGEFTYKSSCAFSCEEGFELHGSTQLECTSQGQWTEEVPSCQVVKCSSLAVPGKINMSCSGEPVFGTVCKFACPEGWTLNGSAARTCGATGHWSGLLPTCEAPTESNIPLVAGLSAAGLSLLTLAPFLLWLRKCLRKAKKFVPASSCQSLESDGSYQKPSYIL

ClC(Cl)=C(c1ccc(Cl)cc1)c1ccc(Cl)cc1
active: [1] 5.36 µM | [2] 20 µM | [3] 18.2 µM | [4] 30 µM | [5] 27.8 µM | [6] 31.6 µM | [7] 16.6 µM | [8] 20 µM | [9] 30.2 µM | [10] 27.9 µM | [11] 27.9 µM | [12] 27 µM | [13] 20 µM | [14] 20 µM | [15] 38.7 µM | CD40, CD40 (gene 958) 29.8 µM | [16] 30.6 µM | [17] 32.1 µM

O=S(=O)(O)C(F)(F)C(F)(F)C(F)(F)C(F)(F)F
not listed: [15] | [18]
inactive: all other assays above

CN(C)c1nc(=O)n(C2CCCCC2)c(=O)n1C
not listed: [15]
inactive: all other assays above

CCOCCOC(C)=O
not listed: [15] | [18]
inactive: all other assays above

O=NN(c1ccccc1)c1ccccc1
not listed: [15] | [18]
inactive: all other assays above

CC(C)(c1ccccc1)c1ccc(O)cc1
active: [1] 29.3 µM | [2] 30.7 µM | [3] 33.8 µM | [4] 32 µM | [5] 39 µM | [6] 32.8 µM | [7] 32.2 µM | [8] 36.9 µM | [9] 35.9 µM | [10] 33.1 µM | [11] 31.2 µM | [12] 34.3 µM | [13] 34.8 µM | [14] 31.4 µM | CD40, CD40 (gene 958) 32.5 µM | [16] 36.7 µM | [17] 35.3 µM

CCNc1nc(NC(C)C)nc(SC)n1
not listed: [15] | [18]
inactive: all other assays above

Clc1ccc(C(Cl)(Cl)Cl)cc1
not listed: [15]
inactive: all other assays above

ClC1=C(Cl)[C@]2(Cl)[C@@H]3[C@@H]4C[C@@H]([C@H]5O[C@@H]45)[C@@H]3[C@@]1(Cl)C2(Cl)Cl
active: [1] 8.97 µM
not listed: [15] | [18]
inactive: all other assays above

Cc1cccc([N+](=O)[O-])c1
not listed: [13] | [15] | [18]
inactive: all other assays above

CCCCCCOC(=O)c1ccccc1C(=O)OCCCCCC
active: [1] 11.2 µM | [17] 20 µM
not listed: [2]
inactive: all other assays above

NS(=O)(=O)C(F)(F)C(F)(F)C(F)(F)C(F)(F)C(F)(F)C(F)(F)C(F)(F)C(F)(F)F
active: [1] 12.2 µM and 18.3 µM and 19.5 µM | [2] 14.8 µM and 8.52 µM and 8.29 µM | [3] 26.9 µM and 55 µM and 47.2 µM | [4] 34.4 µM and 53.2 µM and 54.7 µM | [5] 29.4 µM and 9.34 µM and 11 µM | [6] 30.7 µM and 15.3 µM and 17.5 µM | [7] 27.7 µM and 15.4 µM and 21.1 µM | [8] 32 µM and 43.5 µM and 54 µM | [9] 13 µM and 32.4 µM and 37.3 µM | [10] 30.1 µM and 45.6 µM and 21.4 µM | [11] 29.4 µM and 43.8 µM and 44.6 µM | [12] 26 µM and 40.7 µM and 44.4 µM | [13] 33.4 µM and 48.9 µM and 52.2 µM | [14] 12.2 µM and 19.9 µM and 20.4 µM | CD40, CD40 (gene 958) 23.9 µM and 39.6 µM and 39.1 µM | [16] 29.7 µM and 54.3 µM and 58.5 µM | [17] 30.1 µM and 45.6 µM and 49.8 µM
